Bioassay records as filed in PubChem BioAssay.
In the library only some 2% were active in any assay of this set; here they are far more common.
M4 PAM: CHRM4 positive allosteric modulation; CHO-K1 hM4/Gqi5, Fluo-8 calcium fluorescence, ACh EC20; 0% = ACh EC20, 100% = maximal ACh; activation, % at 3 µM; hit rate 0.4% among 360,000;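 active = activation above its plate's cutoff, the mean activation of sample wells plus 3 SD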
Target sequence (P08173 whole entry, looked up): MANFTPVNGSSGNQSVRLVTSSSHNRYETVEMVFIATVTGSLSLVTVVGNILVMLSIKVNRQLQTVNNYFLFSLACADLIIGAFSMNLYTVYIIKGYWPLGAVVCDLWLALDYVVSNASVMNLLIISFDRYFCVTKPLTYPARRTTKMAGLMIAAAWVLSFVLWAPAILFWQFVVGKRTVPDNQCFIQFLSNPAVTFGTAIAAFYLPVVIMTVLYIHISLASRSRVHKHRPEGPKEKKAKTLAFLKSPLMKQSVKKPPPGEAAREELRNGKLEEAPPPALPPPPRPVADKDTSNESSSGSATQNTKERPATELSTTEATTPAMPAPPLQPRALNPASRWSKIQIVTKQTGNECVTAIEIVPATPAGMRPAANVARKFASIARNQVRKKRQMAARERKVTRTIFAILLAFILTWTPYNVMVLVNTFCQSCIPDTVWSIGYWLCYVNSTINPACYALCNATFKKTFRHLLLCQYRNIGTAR
M4 antag: antagonists of human muscarinic M4 receptor (CHRM4); P08173; CHO-hM4 cells, ACh EC80, Fluo-8 calcium fluorescence; inhibition, % at 3 µM; hit rate 0.73% among 360,000; AID 624125;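 active = inhibition above its plate's cutoff, the mean inhibition of sample wells plus 3 SD, cut at about 27% in these data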
M1 ag parental: counter-screen for M1 agonists: effect in parental CHO-K1 cells. Fluo-8 calcium fluorescence; scaled to maximal ATP response, vehicle zero. activation, % at 3 µM. hit rate 0.48% among 360,000. AID 602248; in the data active = activation above about 15%;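 also: untransfected CHO-K1 host cells lacking M1 receptor as counterscreen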
M4 ag: CHRM4 agonism in calcium assay; CHO-K1 hM4/Gqi5, Fluo-8 calcium fluorescence; vehicle 0%, full acetylcholine response 100%; activation, % at 3 µM; hit rate 0.14% among 360,000; AID 624127;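 active = activation above the run mean over all test wells plus 3 SD, cut at about 32% in these data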;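 also: peak over basal fluorescence ratio per well then scaled between controls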
CHO-K1 Ca PAM: nonselective activator or artifact in parental CHO-K1 calcium assay; ATP EC20, Fluo-8 calcium fluorescence; 0% at ATP EC20, 100% at ATP max; activation, % at 3 µM; hit rate 0.02% among 360,000;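 active = activation above the run cutoff, the mean activation of all test compounds plus 3 SD, cut at about 40% in these data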;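 also: peak over basal fluorescence ratio in a 140 s read after ATP addition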
CHO-K1 Ca antag: nonselective inhibitor or artifact in parental CHO-K1 cells. ATP-induced calcium, Fluo-8 fluorescence. inhibition, % at 3 µM. hit rate 0.6% among 360,000;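 active = inhibition above a per-plate cutoff, the plate's mean sample inhibition plus 3 SD, cut at about 24% in these data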
A number is an active result; – = inactive.

SMILES | M4 PAM | M4 antag | M1 ag parental | M4 ag | CHO-K1 Ca PAM | CHO-K1 Ca antag
COC(=O)C(CCSC)NC(=O)c1cc2c(n(-c3ccccc3)c1=O)CC(C)(C)CC2=O (stereo not drawn) | – | – | – | – | – | 27
Cc1ccc(OCCNC(=O)C(=O)NCc2ccco2)cc1 | – | 27 | – | – | – | –
O=C(CC1C(=O)NCCN1Cc1cccc(F)c1)NCCCN1CCCC1=O (stereo not drawn) | – | – | – | – | – | –
O=C(Nc1nnc(-c2ccccc2Cl)o1)c1nc2ccccc2s1 | – | – | 48 | 111 | – | –
COc1ccc(C2=Nn3c(nnc3-c3ccccc3OC)SC2)cc1OCC1CC1 | – | – | – | – | – | –
Cc1ccsc1C1C(C#N)=C(N)N(N(C)C)C2=C1C(=O)CCC2 (stereo not drawn) | – | – | – | – | – | –
N#Cc1cnn(CC2CCCCC2)c1N | – | – | – | – | – | 30
O=C(NC1CC2CCC(C1)N2C(=O)NCc1ccccc1)C1CC1 (stereo not drawn) | – | 29.6 | – | – | – | –
C[C@@H]1COc2cccc(N3CCN(Cc4ccccc4F)CC3)c2S(=O)(=O)N1 | – | – | – | – | – | –
N#C/C(=N\Nc1ccc(Cl)cc1)C(=O)c1ccsc1 | – | – | – | – | – | 23.8
CCCS(=O)(=O)NC(=O)C1(C)CCCN(C(=O)c2nc(C)oc2C)C1 (stereo not drawn) | – | – | – | – | – | –
Cc1cccc(/C=N/NC(=O)c2cc(C3CC3)nc3ccccc23)n1 | – | – | – | – | – | 25.8
Cn1c2ccccc2c2cc(C(=O)N3CCN(CCO)CC3)sc21 | – | – | – | – | – | 24
Nc1nc2ccc(Cl)cc2cc1C(=O)NCCc1c[nH]c2ccccc12 | – | 28 | – | – | – | –
CCn1cc([N+](=O)[O-])c(C(=O)N2CCCCCC2)n1 | – | – | – | – | – | –
CC1(C)CC(=O)c2cc(C(=O)N3CCCC(C)(C)C3)c(=O)n(-c3ccccc3)c2C1 | – | – | – | – | – | –
CCCNC(=O)C1(C)CCCN(Cc2ccc(Oc3ccccc3)cc2)C1 (stereo not drawn) | – | – | – | – | – | –
CC(=O)Nc1ccc(NC(=O)C(C)Oc2ccccc2F)cc1 (stereo not drawn) | – | – | – | – | – | 24
COC(=O)c1ccc(OCCN2C3=NCCN3c3ccccc32)cc1 | – | 40 | – | – | – | –
O=C1NC(=S)NC1(c1ccccc1)c1ccccc1 | – | 40.7 | – | – | – | –
O=C(NC1CCCCC1)N1CCN(c2ccccc2)CC1 | – | – | – | – | – | –
Cc1ccc2cccc(NC(=S)NC(=O)c3c(Br)cnn3C)c2n1 | – | – | – | – | – | 26
S=c1nc(-c2cc(Cl)ccc2Cl)[nH][nH]1 | – | – | – | – | – | 26.2
O=C(NNc1nc(-c2ccc(Cl)cc2)cs1)c1ccco1 | – | – | – | – | – | –
Nc1nc(-c2ccccn2)nc(N)c1Cc1ccccc1F | – | – | – | – | – | –
SMILES | M4 PAM | M4 antag | M1 ag parental | M4 ag | CHO-K1 Ca PAM | CHO-K1 Ca antag
Nc1cc(=O)[nH]n1C1CCN(c2ccccc2)CC1 | – | – | – | – | – | 26.2
N#CC1=C(N2CCCCC2)c2cc3c(n2C1=O)CCCC3 | – | 30.5 | – | – | – | –
Cn1c2ccccc2c2cc(/C=N/NC(=O)c3cc(O)cc(O)c3)ccc21 | – | – | – | – | – | –
COc1ccc(CCNC(=O)C(=O)NCC2OCCN2C(=O)c2ccc(Cl)cc2)cc1OC (stereo not drawn) | – | – | – | – | – | –
O=C1CCC(=O)N1CNc1ccccn1 | – | – | – | – | – | –
O=C(NNC1CC(=O)N(c2ccc(Br)cc2)C1=O)c1cccs1 (stereo not drawn) | – | 30 | – | – | – | –
COc1ccc(C2=Nn3c(nnc3-c3ccccc3F)SC2)cc1OC1CCCC1 | – | 28.7 | – | – | – | –
CN(C)S(=O)(=O)c1ccc2c(c1)nc(CCC(=O)O)n2C | – | – | – | – | – | –
CCOC(=O)C1CCCN(C(=O)CCn2nc(-c3ccccc3)ccc2=O)C1 (stereo not drawn) | – | – | – | – | – | 24
CCN(CC)c1ccc(/C=C(\C#N)C(N)=O)cc1 | – | – | – | – | – | –
COc1ccc(CC(NC(C)=O)C(=O)N2CCN(C(=O)N(C(C)C)C(C)C)CC2)cc1 (stereo not drawn) | – | 29 | – | – | – | –
CCOC(=O)C1(Cc2ccccc2)CCCN(Cc2cccc(C(C)=O)c2)C1 (stereo not drawn) | – | – | 16 | – | – | –
C=CCNC(=O)Nc1ccc(Cl)cn1 | 20.8 | – | – | – | – | –
O=C(NC1CCCCC1)c1cc(C2CC2)nn1-c1ccccc1 | – | – | – | – | – | –
COc1ccc(-c2cc(-c3nc4ccccn4c3NCc3ccccc3)ccc2OC)cc1 | – | 84.0 | – | – | – | 51.5
O=C(Cc1ccc(Br)cc1)NC1CCN(Cc2ccccc2)CC1 | – | – | – | – | – | –
O=C(CN1C(=O)c2ccccc2C1=O)Nc1cccc(S(=O)(=O)Nc2ccccc2Cl)c1 | 25.2 | – | – | – | – | –
NC1=NC[C@H](c2ccccc2)N1CC1CCCCC1 | – | – | – | – | – | –
Cc1cc(/C=C2/SC(=S)N(c3cccc(Cl)c3)C2=O)c(C)n1-c1cccnc1 | – | 33.5 | – | – | – | –
CC(C)OC(=O)/C(C#N)=C/c1cn(Cc2ccccc2)c2ccccc12 | – | – | – | – | – | –
O=C(NCc1ccco1)c1nnc(Cc2ccc(F)cc2)o1 | – | – | – | – | – | –
COc1ccc(Cl)cc1NC(=O)NCC1CCN(Cc2cc(C)ccc2C)CC1 | – | – | 15.6 | – | – | –
Nc1c(C(=O)NCc2ccc3c(c2)OCO3)c2nc3ccccc3nc2n1CCCN1CCOCC1 | – | – | – | – | – | –
CCn1c(CCC(=O)O)nc2cc(S(=O)(=O)N(C)C)ccc21 | – | – | – | – | – | 29.9
Clc1cccc(CNc2ccn3nc(-c4ccccc4)cc3n2)c1 | 16.1 | – | – | – | – | –
SMILES | M4 PAM | M4 antag | M1 ag parental | M4 ag | CHO-K1 Ca PAM | CHO-K1 Ca antag
O=C(CSc1nnc(-c2ccncc2)o1)c1cccc([N+](=O)[O-])c1 | – | – | – | – | – | –
O=C(NCc1ccccc1)C1=C[C@H](c2ccc3c(c2)OCO3)C[C@H](OCCCCO)O1 | – | – | – | – | – | –
Cc1ccc(-c2nn(-c3ccccc3)cc2/C=N/NC(=O)c2ccc(Br)o2)cc1 | – | – | – | – | – | –
Cc1nc(NC(=O)c2ccc(Br)o2)ccc1Br | 16 | – | – | – | – | –
CCOc1ccc(N2C(=O)C3C(c4ccc(O)cc4)NC(CCSC)(C(=O)OC)C3C2=O)cc1 (stereo not drawn) | – | – | – | – | – | –
CO/N=C/c1ccc(Sc2ccccc2N)c([N+](=O)[O-])c1 | – | – | – | – | – | –
